Results published in PubChem BioAssay (NCI).
This is part of a sample that, as a whole, favours compounds with a hit. Of some 79,000 tested, about 15% had one in any assay. Values without a mark were called inactive. Activity calls are given as the source filed them. Rule as the data show it: active = growth inhibition above about 70%; inactive = the rest.

Assay: NCI Yeast Anticancer Drug Screen. Data for the cln2 rad14 strain (AID 165);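 also: 0% = growth equal to vehicle treated cultures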
Settings: S. cerevisiae cln2 rad14 strain, at 5.0 µM (retest, dose inferred, filed as 0.5), active compounds read high
Procedure, shortened: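 Compounds are applied to the cln2 rad14 yeast strain, and growth is then compared with that of vehicle-treated cultures to give inhibition.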

SMILES	growth inhibition [%]
CCN(CC)CC[n+]1ccc2c(C)c3[nH]c4ccc(O)cc4c3c(C)c2c1	-2
O=[n+]1c2ccc(Cl)cc2n([O-])c2ccc(Cl)cc21	-10
CCOP(=O)(OCC)C(Cc1ccccc1)N=C(c1ccccc1)c1ccccc1 (stereo not drawn)	-1
CC[C@@]1(O)C(=O)OCc2c1cc1n(c2=O)Cc2cc3c(N)cccc3nc2-1	35
COC1C=COC2(C)Oc3c(C)c(O)c4c(c3C2=O)/C(=N/C2CCC(O)OC2C)C=C(NC(=O)/C(C)=C\C(=O)C2CC2C(O)C(C)C(O)C(C)C(OC(C)=O)C1C)C4=O (stereo not drawn)	15
COc1cc2c(c(OC)c1OC)-c1c(cc3c(c1OC)OCO3)CC(C)C(C)(O)C2OC(=O)c1ccccc1 (stereo not drawn)	10
O=c1ssc2ncccc12	21
O=C1C2C(C(=O)N1c1ccc(OCc3ccccc3)cc1)C1c3ccccc3C2C2CCCCN21 (stereo not drawn)	-14
COc1ccc(-c2cn(-c3ccc(I)cc3)c3ncnc(N)c23)cc1	4
CCOC(=O)C(NC(=O)c1ccccc1)(N1CCN(c2cc3c(cc2F)c(=O)c(C(=O)O)cn3C2CC2)CC1)C(F)(F)F (stereo not drawn)	41
C/C(=N\O)C1CC2C=C(C#N)C1N(Cc1ccccc1)C2 (stereo not drawn)	-1
CC/C(=C(\c1ccccc1)c1ccc(OCCN(C)C)cc1)c1ccccc1	30
COc1ccccc1N=NC(C(=O)c1ccccc1)C(=O)c1ccccc1	10
CC(O)C(O)C(O)C(/C=N\Nc1ccccc1)=N/Nc1ccccc1 (stereo not drawn)	1
COc1ccc(/C=C2\SC(=S)N(/C=C/c3nc4ccccc4[nH]c3=O)C2=O)cc1OC	-30
N#CN=Nc1cc(Cl)c(N=NC#N)cc1Cl	33
Cc1ccc(S(=O)(=O)Oc2cc(Cl)c(Cl)cc2Cl)cc1	4
c1ccc2c(c1)Oc1cccc3cccc-2c13	34
O=C(c1ccc(Cl)cc1Cl)C(Cl)Cl	68
CC(C)C1=CCC2C(=C1)CCC1C(C)(C(=O)O)CCCC21C (stereo not drawn) (tested in a mixture with another compound)	9

SMILES	growth inhibition [%]
COc1cc(/C=C2\CCc3ccccc3C2=O)cc(OC)c1OC	2
CC(=O)[O][Bi]([c]1ccccc1)[c]1ccccc1	7
S=C(N/N=C/c1ccccn1)Nc1ccc(Cl)cc1	38
COc1cc(CC2CC(c3ccc4c(c3)OCO4)OC2=O)cc(OC)c1OC (stereo not drawn)	-1
CNC1C(OC2C(OC3C(O)C(O)C(N=C(N)N)C(O)C3N=C(N)N)OC(C)C2(O)CO)OC(CO)C(O)C1O (stereo not drawn)	11
NNC(=O)CCc1ccc2ccc3ccccc3c2c1	-28
Oc1ccc2ccccc2c1C(c1ccc(Cl)cc1)c1c(O)ccc2ccccc12	56
CCCCN(CCCC)CCSc1ccc(Cl)cc1	0
CCC(C)COC(=O)c1ccc(N=Cc2ccc(C=Nc3ccc(C(=O)OCC(C)CC)cc3)cc2)cc1 (stereo not drawn)	12
CC1(C)C(=O)OC(n2cc(F)c(=O)[nH]c2=O)C1=O (stereo not drawn)	27
O=[N+]([O-])CC(SCc1ccccc1)c1ccc2c(c1)OCO2 (stereo not drawn)	15
COc1cc2c(cc1[N+](=O)[O-])C(=O)C(Br)(Br)CCC2	25
OCC1OC(OCC(O)C(O)C(O)C(/C=N/Nc2ccccc2)=N/Nc2ccccc2)C(O)C(O)C1O (stereo not drawn)	7
COc1ccc(N=C2C(=O)Nc3ccc(Br)cc32)cc1	54
Cn1c(=O)c2ccccc2c2ccccc21	-54
CC[n+]1ccc2c(C)c3[nH]c4ccc(O)cc4c3c(C)c2c1	5
CC(=O)ON1C(=O)c2cccc3cccc(c23)C1=O	23
COc1ccc2ccc3ccccc3c2c1C=O	15
OC1CCCc2c1cc1ccc3cccc4ccc2c1c34 (stereo not drawn)	-4

Same assay, conditions: S. cerevisiae cln2 rad14 strain, at 50.0 µM (retest, dose inferred, filed as 5.0), active compounds read high

SMILES	growth inhibition
CCN(CC)CC[n+]1ccc2c(C)c3[nH]c4ccc(O)cc4c3c(C)c2c1	18%
O=[n+]1c2ccc(Cl)cc2n([O-])c2ccc(Cl)cc21	-13%
CCOP(=O)(OCC)C(Cc1ccccc1)N=C(c1ccccc1)c1ccccc1 (stereo not drawn)	-1%
CC[C@@]1(O)C(=O)OCc2c1cc1n(c2=O)Cc2cc3c(N)cccc3nc2-1	-11%
COC1C=COC2(C)Oc3c(C)c(O)c4c(c3C2=O)/C(=N/C2CCC(O)OC2C)C=C(NC(=O)/C(C)=C\C(=O)C2CC2C(O)C(C)C(O)C(C)C(OC(C)=O)C1C)C4=O (stereo not drawn)	57%
COc1cc2c(c(OC)c1OC)-c1c(cc3c(c1OC)OCO3)CC(C)C(C)(O)C2OC(=O)c1ccccc1 (stereo not drawn)	68%
O=c1ssc2ncccc12	90% (active)
O=C1C2C(C(=O)N1c1ccc(OCc3ccccc3)cc1)C1c3ccccc3C2C2CCCCN21 (stereo not drawn)	-15%
COc1ccc(-c2cn(-c3ccc(I)cc3)c3ncnc(N)c23)cc1	65%
CCOC(=O)C(NC(=O)c1ccccc1)(N1CCN(c2cc3c(cc2F)c(=O)c(C(=O)O)cn3C2CC2)CC1)C(F)(F)F (stereo not drawn)	-13%
C/C(=N\O)C1CC2C=C(C#N)C1N(Cc1ccccc1)C2 (stereo not drawn)	8%
CC/C(=C(\c1ccccc1)c1ccc(OCCN(C)C)cc1)c1ccccc1	99% (active)
COc1ccccc1N=NC(C(=O)c1ccccc1)C(=O)c1ccccc1	95% (active)
CC(O)C(O)C(O)C(/C=N\Nc1ccccc1)=N/Nc1ccccc1 (stereo not drawn)	49%
COc1ccc(/C=C2\SC(=S)N(/C=C/c3nc4ccccc4[nH]c3=O)C2=O)cc1OC	26%
N#CN=Nc1cc(Cl)c(N=NC#N)cc1Cl	55%
Cc1ccc(S(=O)(=O)Oc2cc(Cl)c(Cl)cc2Cl)cc1	3%
c1ccc2c(c1)Oc1cccc3cccc-2c13	20%
O=C(c1ccc(Cl)cc1Cl)C(Cl)Cl	98% (active)
CC(C)C1=CCC2C(=C1)CCC1C(C)(C(=O)O)CCCC21C (stereo not drawn) (tested in a mixture with another compound)	98% (active)

SMILES	growth inhibition
COc1cc(/C=C2\CCc3ccccc3C2=O)cc(OC)c1OC	24%
CC(=O)[O][Bi]([c]1ccccc1)[c]1ccccc1	95% (active)
S=C(N/N=C/c1ccccn1)Nc1ccc(Cl)cc1	90% (active)
COc1cc(CC2CC(c3ccc4c(c3)OCO4)OC2=O)cc(OC)c1OC (stereo not drawn)	7%
CNC1C(OC2C(OC3C(O)C(O)C(N=C(N)N)C(O)C3N=C(N)N)OC(C)C2(O)CO)OC(CO)C(O)C1O (stereo not drawn)	59%
NNC(=O)CCc1ccc2ccc3ccccc3c2c1	-15%
Oc1ccc2ccccc2c1C(c1ccc(Cl)cc1)c1c(O)ccc2ccccc12	95% (active)
CCCCN(CCCC)CCSc1ccc(Cl)cc1	4%
CCC(C)COC(=O)c1ccc(N=Cc2ccc(C=Nc3ccc(C(=O)OCC(C)CC)cc3)cc2)cc1 (stereo not drawn)	12%
CC1(C)C(=O)OC(n2cc(F)c(=O)[nH]c2=O)C1=O (stereo not drawn)	45%
O=[N+]([O-])CC(SCc1ccccc1)c1ccc2c(c1)OCO2 (stereo not drawn)	97% (active)
COc1cc2c(cc1[N+](=O)[O-])C(=O)C(Br)(Br)CCC2	98% (active)
OCC1OC(OCC(O)C(O)C(O)C(/C=N/Nc2ccccc2)=N/Nc2ccccc2)C(O)C(O)C1O (stereo not drawn)	-1%
COc1ccc(N=C2C(=O)Nc3ccc(Br)cc32)cc1	37%
Cn1c(=O)c2ccccc2c2ccccc21	-6%
CC[n+]1ccc2c(C)c3[nH]c4ccc(O)cc4c3c(C)c2c1	23%
CC(=O)ON1C(=O)c2cccc3cccc(c23)C1=O	69%
COc1ccc2ccc3ccccc3c2c1C=O	16%
OC1CCCc2c1cc1ccc3cccc4ccc2c1c34 (stereo not drawn)	94% (active)
